Screens: PubChem BioAssay, several laboratories
PP1 inh = blocks human PP1-alpha phosphatase, a PP5 counter-screen; P62136; purified PP1alpha, OMFP fluorescence; inhibition, % at 6.7 µM; 320,000 compounds, 0.9% hits; AID 2235;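 active = inhibition above the mean inhibition of all tested compounds plus 3 SD, computed separately for each screening campaign, cut at about 15% in these data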
Target sequence (P62136 whole entry, looked up): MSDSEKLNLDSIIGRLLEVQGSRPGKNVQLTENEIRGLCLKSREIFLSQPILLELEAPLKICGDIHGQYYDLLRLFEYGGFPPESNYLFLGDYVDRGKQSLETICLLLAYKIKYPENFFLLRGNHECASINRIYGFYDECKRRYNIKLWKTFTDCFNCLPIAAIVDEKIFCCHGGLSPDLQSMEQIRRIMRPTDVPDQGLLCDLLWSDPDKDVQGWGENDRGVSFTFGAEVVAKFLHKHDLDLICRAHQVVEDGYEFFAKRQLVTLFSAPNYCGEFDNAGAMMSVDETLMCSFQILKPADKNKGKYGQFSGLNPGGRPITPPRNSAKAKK
CSC inhib = blocks cancer stem cells; cancer stem cell-like cells viability, luminescence; inhibition, % at 7.5 µM; 300,000 compounds, 1.1% hits; AID 2717; in the data active = inhibition above about 75%; inconclusive = no clear call, values can overlap the other calls; tested in HMLE shEcad cells
PP5 inh = inhibitors of human protein phosphatase 5 (PP5). AID 1987. 320,000 compounds, 0.18% hits. purified PP5c, OMFP substrate fluorescence. inhibition, % at 6.7 µM;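 active = inhibition above the campaign's mean inhibition across all tested compounds plus 3 SD, cut at about 9.5% in these data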;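 note: 0% = DMSO only and 100% = 100 µM cantharidin control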
Mdm2 MdmX PPI = human Mdm2/MdmX binding inhibition; inhibition, % at 8 µM; SaOS-2 split-luciferase Mdm2/MdmX complementation, luminescence; 330,000 compounds, 3% hits; O15151+Q00987;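 active = inhibition of at least 50% at 8 µM in the primary screen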
Calb FLC = C. albicans growth modulation with fluconazole | AID 1979 | 300,000 compounds, 0.57% hits | C. albicans CaCi-2 (fluconazole-resistant clinical isolate) + fluconazole, Alamar Blue growth, 48 h | growth inhibition, % (concentration not given with the values);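 active = growth inhibition above about 58% in most replicates, limit read from the data, passing the limit was not always enough; inconclusive = exactly half the replicates above a set limit; inactive = most replicates below a set limit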;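 note: all wells also contain fluconazole at 8 µg/ml as a sub-toxic cotreatment; 0% = median of DMSO wells and 100% = median of geldanamycin control wells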
Beta cell apopt = beta cell apoptosis inhibition; INS-1E cytokine-induced death, ATP luminescence, 48 h; percent of positive-control rescue, neutral wells zero; protection from apoptosis, % (no concentration beside the values); 300,000 compounds, 0.8% hits; AID 435005;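 active = Every replicate reaches about 75%, or at least half do and their mean reaches it too, limit read from the data; inconclusive = At least half of replicates reach the limit but their mean does not; inactive = Under half of replicates reach the limit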;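 note: 0% = cytokine-treated negative control wells and 100% = positive control rescue; higher means more ATP so stronger rescue from cytokine killing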
* = called active by the depositor; ? = inconclusive; . = no result given. Compounds with a hit are over-represented: about 4.9% of the library has one in this group of screens.

SMILES	PP1 inh	CSC inhib	PP5 inh	Mdm2 MdmX PPI	Calb FLC	Beta cell apopt
CCCC(=O)Nc1ccc2oc(-c3ccncc3)nc2c1	-5	0	2	-29	1	1
CCOC(=O)c1c(CN2CCN(CCO)CC2)n(-c2ccccc2)c2cc(Br)c(O)cc12	-1	1	4	11	-7	5
CC(C)(C)c1ccc(C(=O)Nc2ccc(N3CCOCC3)cc2)cc1	-2	79*	-1	29	9	7
C[C@H]1CN([C@@H](C)CO)C(=O)c2cccc(NC(=O)Nc3ccc(C(F)(F)F)cc3)c2O[C@@H]1CN(C)S(=O)(=O)c1ccccc1	.	.	.	38	.	.
C=CCNCCCOc1ccc(Cl)cc1C(C)(C)C	0	104*	2	27	-70	-4
CCc1c(C2(O)CCCCC2)[nH]c2cc(C(F)(F)F)ccc12	6	130*	9	45	-3	109*
COc1ccc(/C=N/NC(=O)c2ccc(Br)cc2)c(OC)c1	-3	-8	2	17	-8	-2
Cc1ccc(CNC(=O)CCC2CCCN(Cc3cc4ccccc4o3)C2)o1 (configuration not stated)	-2	5	-2	-1	-5	2
O=C(c1sccc1-c1ccccc1)N1CCN(S(=O)(=O)c2ccccc2F)CC1	1	-1	2	27	-2	0
CC(=O)N1CCOCCOCCN(C(C)=O)CCOCCOCC1	-3	-2	2	5	102*	-4
Cc1ccc(-c2cc(-c3ccccc3Cl)[nH]n2)c(O)c1	0	112*	7	-68	0	19
COc1ccc(CC(=O)Nc2ccc(S(=O)(=O)N(C)C3CCN(C)CC3)cc2)cc1	-2	.	0	12	.	.
CCCCCC1C(=O)C[C@@H]2CCN3C(=O)CCC[C@H]1[C@H]23 (some centres not stated)	.	.	.	14	.	.
C[C@H](CO)N1C[C@H](C)[C@@H](CN(C)Cc2ccc(-c3ccccc3)cc2)Oc2c(NS(=O)(=O)c3ccccc3)cccc2C1=O	.	-11	.	0	.	1
O=C(O)CCn1cc(/C=C/C(=O)c2ccc(Cl)cc2)c(-c2ccc(Br)cc2)n1	4	106*	-1	.	.	-8
COc1ccc(-n2c(-c3cccc(C)c3[N+](=O)[O-])n[nH]c2=S)cc1	1	-5	0	-7	74*	-2
O=C1/C(=C\c2cc(Cl)c(O)c(Cl)c2)SC(=S)N1Cc1ccccc1	.	104*	.	.	10	9
O=C(N/N=C/c1cc(Br)cc(Br)c1O)c1ccncc1	0	-6	1	18	?	79*
Cc1sc2ncnc(NC3CCN(Cc4ccccc4)CC3)c2c1C	1	22	-1	18	34	77*
COCCNC(=O)Cn1cnc2c(cnn2-c2ccc(OC)cc2)c1=O	-2	-6	1	-3	3	-4
Cc1cccc(N/C=C/c2onc(C)c2[N+](=O)[O-])c1	1	-5	1	-74	10	7
O=C(Nc1ccc(S(=O)(=O)N2CCOCC2)cc1)c1ccc([N+](=O)[O-])s1	-5	63	1	37	.	90*
CC(OC(=O)C1CCCC1)C(=O)Nc1ncc(Cl)cc1Cl (configuration not stated)	-4	-18	-1	-5	.	-3
O=C(O)c1cc(O)c2c(c1)[C@@H]([C@H]1c3cc(C(=O)O)cc(O)c3C(=O)c3c(O[C@@H]4O[C@H](CO)[C@@H](O)[C@H](O)[C@H]4O)cccc31)c1cccc(OC3O[C@H](CO)[C@@H](O)[C@H](O)[C@H]3O)c1C2=O (some centres not stated)	87*	15	9.8*	16	7	8
Cc1cccc(C)c1OCc1cc(C(=O)N2CC3C[C@@H]4CC2C[C@H](C3)C4)no1	-1	107*	3	-84	-32	3
SMILES	PP1 inh	CSC inhib	PP5 inh	Mdm2 MdmX PPI	Calb FLC	Beta cell apopt
COc1ccc(NS(=O)(=O)c2cccc(C(=O)N/N=C(\C)c3ccc(-n4ccnc4)cc3)c2)cc1	12	95*	4	8	4	2
C=CCn1c(O)c(N=Nc2ccccc2O)c2ccccc21	7	96*	6	30	.	-4
CCC(=O)N1c2ccc(S(=O)(=O)CCC(=O)N3CCn4c3nc3ccccc34)cc2CC1C (configuration not stated)	-1	4	3	42	81*	3
O=C1Nc2ccccc2/C1=C/c1cccnc1	-4	-16	0	26	-5	-1
COc1cc(/C=N/N(c2ccccc2)c2ccccc2)ccc1O	5	99*	-1	6	10	2
O=C(NC(=S)Nc1ccccc1Cl)c1cncc(Br)c1	2	-14	2	-5	2	5
CCCOc1ccc(CSCCNC(=S)Nc2ccccc2)cc1	1	77*	2	7	-47	9
CCOc1cc(/C=C2\CCn3c2nc2cc(Cl)ccc2c3=O)ccc1O	1	-12	4	5	1	7
N#Cc1ccc(NC(=O)CN2C(=O)NC3(CCCC3)C2=O)cc1	-2	0	-1	-15	-6	-3
COc1ccc(CNC(=O)N2CCN(c3ccccc3)CC2)cc1	2	-1	2	-6	6	0
COC1=C(Nc2ccccc2OC)C(=O)c2ccccc2C1=O	-5	13	1	-1	30	83*
Brc1ccc(CN2CCN(Cc3c[nH]c4ccccc34)CC2)cc1	4	6	1	40	3	88*
Cc1cc(C(=O)COC(=O)c2ccc3c(c2)OCO3)c(C)n1Cc1cccs1	7	-1	2	-11	-9	-3
COc1ccc(N2CCN(CCCNC(=O)C(=O)c3c(C)n(C)c4ccccc34)CC2)cc1	-6	5	1	13	-15	1
CC(=O)c1ccn(S(=O)(=O)c2ccccc2)c1	-9	-5	0	8	3	-3
O=C(Nc1ccc(Cc2ccncc2)cc1)c1cccc([N+](=O)[O-])c1	0	45	3	19	-3	-3
Cc1cccc(Cn2nc(C)cc2NC(=O)CCCn2ccc([N+](=O)[O-])n2)c1	0	-7	0	9	-3	-1
O=[N+]([O-])/C=C/c1cn(Cc2ccc(F)cc2)c2ccccc12	9	137*	7	22	-21	78*
O=C(O)CCC1c2cc3c4cc2OC2Oc5cc6c(cc51)C(CCC(=O)O)c1cc5c7cc1OC(O6)c1cc6cc(c1)Oc1cc(cc(C(=O)O)c1)Oc1cc8cc(c1)C(Oc1cc(c(cc1C5CCC(=O)O)C3CCC(=O)O)OC(O4)c1cc(cc(c1)Oc1cc(cc(C(=O)O)c1)O8)Oc1cc(cc(C(=O)O)c1)Oc1cc(cc2c1)Oc1cc(cc(C(=O)O)c1)O6)O7 (configuration not stated)	91*	18	13*	41	0	-10
CCOC(=O)CNC(c1ccccc1)c1cc(Br)ccc1NC(=O)CCN1CCOCC1 (configuration not stated)	4	15	-2	48	111*	-11
COc1ccc(C2C(C#N)=C(N)N(c3sc4c(c3C#N)CCCC4)C3=C2C(=O)CC(C)(C)C3)cc1 (configuration not stated)	7	-14	2	22	57	2
Oc1ccc(Cl)cc1C1=NNC(c2cc(Br)cc3c2OCOC3)C1 (configuration not stated)	5	0	4	28	70*	15
